# Assay results published in PubChem BioAssay AID939 (National Center for Advancing Translational Sciences (NCATS), 2007).
# Results filed as inconclusive are left out. Calls of active or inactive are those of the source. Calls come from the whole dose curve; as a rule, active = well fitted activation curve with a large enough effect in the main read-out, with a control signal flat; inconclusive = small, poorly fitted or top-dose-only effect, or effect the other way, or a change in a side signal; inactive = no such curve, though single readings can be large or run the other way.
# Tested on: not listed separately
# Test: Confirmation Concentration-Response Assay for Agonists of the Thyroid Stimulating Hormone Receptor; for activation: % of control where 0% means no effect
# Details: HEK293 TSHR-CNG cells, membrane potential dye, cAMP; measured here: parental HEK293 counter-screen max
# Procedure, shortened: (§1)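 A cyclic nucleotide gated channel serves as cAMP sensor in HEK 293 cells stably carrying TSHR, with depolarization detected by fluorescent dye at 590 nm after 30 min compound. Parental cells lacking TSHR run alongside.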
# Potency is the fitted concentration of half-maximal effect.
row,Compound,max response
1,Cc1ccc(S(=O)(=O)NC(=O)Nn2c(C)nnc2C)cc1,1.93%
2,Oc1ccccc1Cn1c(-c2ccccc2O)nc2ccccc21,-14.6%
3,CC1(C)c2ccccc2N2CCC(=O)NC21/C=C/c1ccco1 (configuration not stated),13.4%
4,CCS(=O)(=O)N1CCN(C(C)CCc2ccccc2)CC1 (configuration not stated),-2.55%
5,O=S1(=O)N=C(Oc2ccccc2)c2ccccc21,-6.77%
6,Cc1nn(-c2ccccc2)c(N2CCCC2)c1/C=N/n1cnc2scc(-c3ccccc3)c2c1=O,16.6%
7,CCc1ccccc1NC1=NCC(=O)N1Cc1ccc(OC)cc1,-6.12%
8,Cc1onc(-c2ccccc2Cl)c1C(=O)Nc1ccc(-n2nncc2-c2ccco2)cc1,-3.47%
9,COc1ccc(C2Nc3ccccc3C(=O)N2Cc2ccco2)cc1COc1ccc(NC(C)=O)cc1 (configuration not stated),21.9%
10,Cc1ccc(N(CC(=O)NCc2ccco2)S(=O)(=O)c2ccccc2)cc1,-6.79%
11,O=C(COC(=O)C12CC3CC(CC(C3)C1)C2)NCc1ccco1,-5.29%
12,NC(=O)c1nsc(C(=O)N(CC(=O)NCc2ccc3c(c2)OCO3)C2CCCC2)c1N,7.46%

# Target: Thyrotropin receptor (Homo sapiens) (UniProt P16473)
# Test: as above
# Details: HEK293 TSHR-CNG cells, membrane potential dye, cAMP; series mostly up to 25.6 µM; activation: at the top concentration
# Procedure, shortened: as §1
# Sequence of Thyrotropin receptor (Homo sapiens) (P16473 whole entry, looked up): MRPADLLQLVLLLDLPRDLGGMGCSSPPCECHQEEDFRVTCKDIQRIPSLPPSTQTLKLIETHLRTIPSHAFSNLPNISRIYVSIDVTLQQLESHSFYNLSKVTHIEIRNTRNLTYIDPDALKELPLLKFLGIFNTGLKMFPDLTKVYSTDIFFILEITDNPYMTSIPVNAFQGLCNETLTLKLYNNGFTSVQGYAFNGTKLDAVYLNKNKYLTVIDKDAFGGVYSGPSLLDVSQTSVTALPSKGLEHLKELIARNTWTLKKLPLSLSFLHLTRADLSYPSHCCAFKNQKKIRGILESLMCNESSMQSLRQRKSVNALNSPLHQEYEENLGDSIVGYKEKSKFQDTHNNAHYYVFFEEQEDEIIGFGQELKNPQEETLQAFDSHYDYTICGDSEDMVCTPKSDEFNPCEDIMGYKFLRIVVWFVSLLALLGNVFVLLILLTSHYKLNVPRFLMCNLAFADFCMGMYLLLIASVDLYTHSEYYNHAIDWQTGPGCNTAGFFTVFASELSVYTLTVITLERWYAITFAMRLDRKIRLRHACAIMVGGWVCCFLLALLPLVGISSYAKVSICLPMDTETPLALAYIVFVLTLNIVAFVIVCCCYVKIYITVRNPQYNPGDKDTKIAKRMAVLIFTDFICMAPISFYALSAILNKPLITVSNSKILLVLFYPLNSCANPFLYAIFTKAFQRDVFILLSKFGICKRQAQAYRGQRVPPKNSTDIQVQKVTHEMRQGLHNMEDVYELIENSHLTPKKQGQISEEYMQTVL
Compound,activation,Potency
Cc1ccccc1-n1nc(C)c2cc(C(=O)N3CCN(S(=O)(=O)c4ccc(F)cc4)CC3)sc21,-1.75% [at 32.9 µM] (inactive),
O=C(CN(Cc1ccc(F)cc1)S(=O)(=O)c1ccccc1)N1CCCCC1,,10 µM (active)
CCOc1ccc(N(CC(=O)NC(C)(C)C)S(=O)(=O)c2c(C)noc2C)cc1,16.8% (inactive),
COc1cccc(C2CC(c3ccccc3OC)n3nc(N)nc3N2)c1 (configuration not stated),15.4% (inactive),
Cc1ccc(S(=O)(=O)N2CCC(C(=O)NCCCN3CCCCCC3)CC2)cc1,13.1% [at 32.9 µM] (inactive),
Cc1ccc(-n2nc(-c3ccc(N)cc3)cc2N)cc1,-50.8% (inactive),
Cn1c(=O)[nH]c(=O)c2c1nc(N1CCCCCC1)n2CCCSc1nc2ccccc2o1,-24.4% (inactive),
Cc1cc(C)nc(N(C#N)CC(=O)N2CCC(C(N)=O)CC2)n1,8.57% [at 32.9 µM] (inactive),
O=c1c2ccccc2ncn1-c1ccc2c(c1)OCCO2,13.2% (inactive),
O=C(C1COc2ccccc2O1)N1CCCC1 (configuration not stated),-9.39% (inactive),
Cc1ccc2nc(SCC(=O)O)nc(C)c2c1,-143% (inactive),
COc1ccc(-c2ccc(-c3noc(C)n3)c(OC)n2)cc1,-6.03% [at 32.9 µM] (inactive),
Cc1onc(-c2ccccc2)c1C(=O)N1CCCSC1=Nc1ccccc1,,7.94 µM (active)
CC(c1ccco1)N(C(=O)c1ccc(Cl)s1)c1ccccn1 (configuration not stated),,7.94 µM (active)
Cc1oc(-c2cccc(Cl)c2)nc1CN1CCCC(C(=O)NC(C)c2ccc3c(c2)OCCO3)C1 (configuration not stated),-51.1% (inactive),
COc1ccc(C(=O)N(Cc2ccco2)Cc2cccs2)c(O)c1,,1 µM (active)
CC1(C)c2ccccc2N2CC(=O)NC21/C=C/c1ccco1 (configuration not stated),,12.6 µM (active)
Oc1ccccc1-c1cc(C(F)(F)C(F)F)nc(-c2ccccc2)n1,,7.94 µM (active)
Cc1ccc(S(=O)(=O)NC(=O)Nn2c(C)nnc2C)cc1,14.5% (inactive),
Oc1ccccc1Cn1c(-c2ccccc2O)nc2ccccc21,,12.6 µM (active)
CC1(C)c2ccccc2N2CCC(=O)NC21/C=C/c1ccco1 (configuration not stated),,6.31 µM (active)
CCS(=O)(=O)N1CCN(C(C)CCc2ccccc2)CC1 (configuration not stated),7.23% [at 32.9 µM] (inactive),
O=S1(=O)N=C(Oc2ccccc2)c2ccccc21,23.9% (inactive),
Cc1nn(-c2ccccc2)c(N2CCCC2)c1/C=N/n1cnc2scc(-c3ccccc3)c2c1=O,,1.58 µM (active)
CCc1ccccc1NC1=NCC(=O)N1Cc1ccc(OC)cc1,,12.6 µM (active)
Cc1onc(-c2ccccc2Cl)c1C(=O)Nc1ccc(-n2nncc2-c2ccco2)cc1,,12.6 µM (active)
COc1ccc(C2Nc3ccccc3C(=O)N2Cc2ccco2)cc1COc1ccc(NC(C)=O)cc1 (configuration not stated),,0.631 µM (active)
Cc1ccc(N(CC(=O)NCc2ccco2)S(=O)(=O)c2ccccc2)cc1,,12.6 µM (active)
O=C(COC(=O)C12CC3CC(CC(C3)C1)C2)NCc1ccco1,,2 µM (active)
NC(=O)c1nsc(C(=O)N(CC(=O)NCc2ccc3c(c2)OCO3)C2CCCC2)c1N,,12.6 µM (active)
